system: HeLa; test: percent cells in G2/M phase; higher = more G2/M arrest; conditions: 10 µM; 20 h; hit class: G1-phase inhibitor
Description: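 HTS of 79,827 drug-like compounds at 10 uM. HeLa cells in 384-well plates were treated for 20 h, fixed, stained with Vybrant DyeCycle Green and scanned on an Acumen eX3 cytometer to give per-well cell cycle profiles (% cells in each phase). The plate Z' was 0.51. Only hits are listed: G1 hits >4 SD and S hits >5 SD from the mean.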

Compound	percent cells in G2/M phase
C[C@@]12C(=O)OC(=O)[C@]1(C)[C@H]1CC[C@@H]2O1	12%
CNC1CC2OC(C)(C1OC)n1c3ccccc3c3c4c(c5c6ccccc6n2c5c31)C(=O)NC4 (centres undefined)	3.24%
CC(C)(C)c1cc(C=C(C#N)C#N)cc(C(C)(C)C)c1O	12.3%
C/C=C(/C)C(=O)O[C@H]1C(C)=C2[C@H]([C@@H]1OC(=O)CCCCCCC)[C@@](C)(OC(C)=O)C[C@H](OC(=O)CCC)[C@@]1(O)[C@H]2OC(=O)[C@@]1(C)O	9.52%
C[C@@H]1O[C@@H](O[C@H]2C[C@@H](O)[C@]3(CO)[C@H]4[C@H](O)C[C@]5(C)[C@@H](C6=CC(=O)OC6)CC[C@]5(O)[C@@H]4CC[C@]3(O)C2)[C@H](O)[C@H](O)[C@H]1O	12.2%
C/C(=C\c1ccc(Cl)cc1)[N+](=O)[O-]	2.17%
O=[N+]([O-])c1ccc(NCCO)c2ncccc12	23.7%
C[C@@H]1C[C@@H]([C@H](O)CC2CC(=O)NC(=O)C2)C(=O)[C@@H](C)C1 [Cycloheximide]	11.8%
CNc1ccc2oc(C[C@H]3O[C@@]4(CC[C@H]3C)O[C@H]([C@H](C)C(=O)c3ccc[nH]3)[C@H](C)C[C@H]4C)nc2c1C(=O)O	5.98%
